Only some compounds are listed: those with a hit (about 1.6% of all), similar ones and a draw of the others.
KCNQ2 enhance = potentiators of rat KCNQ2 potassium channel; B-score at 10 µM; Potassium voltage-gated channel subfamily KQT member 2 (Rattus norvegicus), O88943; AID 2239, 2010; CHO-K1 KCNQ2, FluxOR thallium flux fluorescence; hits give high values; 0.54% of 310,000 active;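 active means fluorescence ratio B-score at least 3 SD of library B-scores, with initial fluorescence B-score within 3 of them, cut at about 5.3 in these data; same plate scores as AID 2156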;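 further: B-score of peak minus minimum over baseline fluorescence ratio after K+ and Tl+ stimulus; positive B-score means potentiation of KCNQ2 with more thallium influx and brighter signal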
KCNQ2 block = rat KCNQ2 potassium channel inhibitors, primary screen, cell-based, CHO-K1, FluxOR thallium flux, B-score; Potassium voltage-gated channel subfamily KQT member 2 (Rattus norvegicus), O88943; 20 min; hits give low values; B-score at 10 µM; 1.1% of 310,000 active; AID 2156, 2009;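 active means fluorescence ratio B-score at most minus 3 library SDs, with starting brightness B-score within 2 library SDs, cut at about -5.5 in these data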
KCNQ2 block conf = rat KCNQ2 potassium channel inhibitors, confirmation, cell-based, thallium flux; 57% of 1,000 active; AID 493025, 2011; activity change, negative = inhibition, % at 10 µM; KCNQ2-expressing cells, inhibition; hits give low values; shares compounds with KCNQ2 block
KCNQ1 spec = human KCNQ1 channel inhibition, counter-screen for KCNQ2 inhibitor project, cell-based, FluxOR thallium flux. activity change, negative = inhibition, % at 10 µM. KCNQ1-expressing cells, FluxOR thallium flux fluorescence; hits give low values. shares compounds with KCNQ2 block. AID 493026, 2011. 15% of 1,000 active;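 active means activity change at least 3 SD of negative controls below their mean in both duplicate wells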;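 further: CHO cells stably transfected with KCNQ1 and depolarized by potassium stimulus; peak minus minimum fluorescence over baseline after thallium addition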
Target sequence (P51787 whole entry, looked up): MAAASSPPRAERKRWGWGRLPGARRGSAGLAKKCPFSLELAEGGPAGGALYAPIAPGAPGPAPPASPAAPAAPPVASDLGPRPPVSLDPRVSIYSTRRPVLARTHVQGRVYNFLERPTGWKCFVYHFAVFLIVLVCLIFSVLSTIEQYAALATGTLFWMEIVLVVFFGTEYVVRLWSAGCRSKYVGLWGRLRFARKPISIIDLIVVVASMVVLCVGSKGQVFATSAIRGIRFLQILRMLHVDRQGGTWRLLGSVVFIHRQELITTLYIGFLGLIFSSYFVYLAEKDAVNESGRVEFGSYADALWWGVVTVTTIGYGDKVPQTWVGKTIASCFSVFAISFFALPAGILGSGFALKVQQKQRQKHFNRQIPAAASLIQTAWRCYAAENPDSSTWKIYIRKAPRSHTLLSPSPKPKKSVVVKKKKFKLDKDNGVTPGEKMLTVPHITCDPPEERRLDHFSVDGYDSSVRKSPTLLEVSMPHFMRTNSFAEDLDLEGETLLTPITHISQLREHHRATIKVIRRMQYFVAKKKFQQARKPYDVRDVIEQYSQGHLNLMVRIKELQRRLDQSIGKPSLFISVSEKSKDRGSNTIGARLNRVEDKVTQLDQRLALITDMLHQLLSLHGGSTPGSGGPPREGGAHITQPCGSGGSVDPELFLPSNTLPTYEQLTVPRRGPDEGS
CHO parental ctr = thallium flux change in parental CHO cells, counter-screen for KCNQ2 inhibitor project; hits give low values; shares compounds with KCNQ2 block; activity change, % at 10 µM; 14% of 1,000 active; AID 493029, 2011
KCNQ2 inh confirm = rat KCNQ2 channel inhibitors, confirmation, cell-based, automated patch clamp, single concentration | KCNQ2-expressing cells, automated patch clamp current | shares compounds with KCNQ2 block | calls only at 10 µM | 49% of 550 active
Numbers stand for hits; i = inactive; nt = not tested or not shown; + = active, no number. Unless noted, how the calls were made is not given here.

SMILES	KCNQ2 enhance	KCNQ2 block	KCNQ2 block conf	KCNQ1 spec	CHO parental ctr	others
Cc1c(Cl)ccc2sc(NC(=O)c3ccco3)nc12	i	i	nt	nt	nt
O=C(Nc1cc2c3c(c1)CC(=O)N3CCC2)c1ccc(Cl)cc1	i	i	nt	nt	nt
CCc1cc(C(=O)OC)c(NC(=O)CN2CCN(C(=O)c3ccco3)CC2)s1	i	i	nt	nt	nt
Cc1cc(C(=O)NC2CCCCC2C)c2ccccc2n1 (configuration not stated)	nt	i	nt	nt	nt
CC(Oc1ccc(Cl)cc1Cl)C(=O)N/N=C1\CCCc2ccccc21 (configuration not stated)	i	-6.7	-32%	i	i	KCNQ2 inh confirm=+
O=C(Cc1ccccc1[N+](=O)[O-])OCc1cccc([N+](=O)[O-])c1	nt	i	nt	nt	nt
CC(C)OC(=O)c1c(-c2ccc(C(C)C)cc2)csc1NC(=O)C1CCCO1 (configuration not stated)	i	-7.2	-32%	i	i	KCNQ2 inh confirm=i
CC1CN(C(=O)CN(C)S(=O)(=O)c2ccc3ccccc3c2)CC(C)O1 (configuration not stated)	nt	i	nt	nt	nt
CN(CCOc1ccccc1)C(=O)c1cc(S(=O)(=O)N2CCCCC2)ccc1Cl	nt	i	nt	nt	nt
O=C(CSc1nnc(-c2ccco2)n1Cc1ccccc1)OC1CCCCC1	i	-9.4	-34%	i	i	KCNQ2 inh confirm=+
Cc1ccc(-c2cc(C(=O)NCc3cnn(C)c3C)c3cc(Br)ccc3n2)cc1	i	-9.25	-34.0%	i	i	KCNQ2 inh confirm=+
CCOc1ccc(C(C)NC(=O)C2CCCC2)cc1 (configuration not stated)	i	i	nt	nt	nt
CCN(Cc1ccccc1)C(c1ccccn1)c1nnnn1C(C)(C)CC (configuration not stated)	nt	i	nt	nt	nt
COc1ccccc1NC(=O)N1CCC(NC(=O)C(Cc2ccccc2F)NC(C)=O)CC1 (configuration not stated)	i	i	nt	nt	nt
CCn1nc(C(=O)Nc2ccc3nc(C)sc3c2)c2ccccc2c1=O	i	i	nt	nt	nt
CC(=O)C(Cc1ccccc1)NC(=O)CN(C)Cc1ccccc1Cl (configuration not stated)	i	-8.5	i	i	i
Cc1ccccc1NC(=S)N1CCN(c2ccccc2)CC1	i	i	nt	nt	nt
O=C(CCc1nnc(Cc2ccc3c(c2)OCO3)o1)NC(c1ccccn1)C(F)(F)F (configuration not stated)	i	i	nt	nt	nt
CC(C)CC(C)NC(=O)c1ccc(C(F)(F)F)cc1 (configuration not stated)	i	i	nt	nt	nt
COc1cc2cc(C(c3nnnn3Cc3ccc(F)cc3)N3CCCCCC3)c(=O)[nH]c2cc1OC (configuration not stated)	i	-7.7	-28%	i	i	KCNQ2 inh confirm=+
c1ccc(CC2CCN(C(c3cccs3)c3nnnn3C3CCCC3)CC2)cc1 (configuration not stated)	nt	i	nt	nt	nt
N#C/C(=C\c1ccccc1[N+](=O)[O-])C(=O)NC1CCCCC1	i	-6.9	-34%	i	i	KCNQ2 inh confirm=+
O=C(CSC1=NCCS1)NC(NC(=O)CSC1=NCCS1)c1ccccc1	i	i	nt	nt	nt
CC(C)CN1C(=O)/C(=C/c2ccco2)NC1=S	i	i	nt	nt	nt
O=[N+]([O-])c1cccc(/C=N/Nc2nc(N3CCCCC3)nc(N3CCCCC3)n2)c1	i	-7.7	-34%	i	i	KCNQ2 inh confirm=i
SMILES	KCNQ2 enhance	KCNQ2 block	KCNQ2 block conf	KCNQ1 spec	CHO parental ctr	others
CC(=O)Nc1ccc(NC(=O)c2ccc3c(c2)CCN3S(C)(=O)=O)cc1	nt	i	nt	nt	nt
Cc1csc2nc(CNC(=O)C3CCCCC3)cn12	i	-8.8	i	i	i
O=C(NNC(=O)c1cc2ccccc2cc1O)c1cccs1	i	i	nt	nt	nt
COC(=O)c1c(NC(=O)Cc2cccs2)sc2c1CCCC2	i	-8.42	-30.0%	i	i	KCNQ2 inh confirm=i
O=C(NCc1cccs1)c1cc(-c2ccccc2)nc2ccccc12	i	i	nt	nt	nt
COc1ccc(-c2oc3c4c(cc(OC)c3c(=O)c2CC=C(C)C)OC(C)(C)C=C4)c(OC)c1	i	-9.01	i	i	i
Cc1cc(C)n(CCNC(=O)c2ccc3c(c2)OCO3)n1	nt	i	nt	nt	nt
O=C(CCCCl)NC(=S)Nc1cc(C(F)(F)F)ccc1N1CCOCC1	i	i	nt	nt	nt
Cc1ccc(-c2cc(C(=O)Nc3cc(C)on3)c3ccccc3n2)cc1	nt	i	nt	nt	nt
CCOC(=O)c1c(NC(=O)CS(=O)(=O)c2cn(CC)c3ccccc23)sc2c1CCCC2	i	-11	-36%	i	i	KCNQ2 inh confirm=+
COc1ccccc1N1CCN(C(=O)CSc2ccccc2)CC1	nt	i	nt	nt	nt
COCCNC(=O)Cn1cnc2sc(C)c(S(=O)(=O)N3CCC(C)CC3)c2c1=O	nt	i	nt	nt	nt
COC(=O)CN(C)C(=O)c1ccccc1OC1CCN(S(C)(=O)=O)CC1	nt	i	nt	nt	nt
COc1ccc(/C=N/Nc2cc(C)nc3ccc(OC)cc23)c(OC)c1	i	-9	-41%	-32%	-24%	KCNQ2 inh confirm=i
COc1ccc(NC(=O)NNC(=O)c2ccccc2-n2cccc2)cc1OC	i	i	nt	nt	nt
NC(=O)CSc1nnc(COc2cccc3ccccc23)o1	i	i	nt	nt	nt
COc1ccc(NC(=O)COc2ccccc2)cc1NC(=O)c1ccco1	nt	i	nt	nt	nt
Cc1cc(NC(=O)COC(=O)C2CC(=O)N(c3ccccc3Cl)C2)no1 (configuration not stated)	i	i	nt	nt	nt
CN(C)c1ccc(C(=O)c2ccccc2C(=O)O)c(O)c1	i	i	nt	nt	nt
CC(C)C(c1nnnn1C1CCCC1)N(C)C1CCCCC1 (configuration not stated)	i	i	nt	nt	nt
CCCSc1nc(N2CCOCC2)c2c(c1C#N)CC(C)(C)SC2	i	i	nt	nt	nt
O=C(O)c1ccc2c(c1)C(=O)N(c1ccc(Nc3ccccc3)cc1)C2=O	i	i	nt	nt	nt
CC1CCN(C(=O)/C(=C/c2ccccc2Cl)c2ccccc2)CC1	i	-7.51	-32.5%	i	i	KCNQ2 inh confirm=i
CC(NC(=O)COc1ccccc1-c1ccccc1)c1ccccc1 (configuration not stated)	i	-6.9	-34%	-30%	-24%	KCNQ2 inh confirm=+
CCn1c(C)c(C)c2cc(C(=O)NC3CCCCCC3)ccc21	nt	i	nt	nt	nt
SMILES	KCNQ2 enhance	KCNQ2 block	KCNQ2 block conf	KCNQ1 spec	CHO parental ctr	others
Cn1cc(C(=O)c2ccccc2)cc1-c1nc2ccccc2n1C	nt	i	nt	nt	nt
CCOC(=O)Cn1nc(-c2ccccc2)nc1-c1ccccc1	nt	i	nt	nt	nt
CN(CCOc1ccccc1)C(=O)C1CCC(=O)N(CCc2ccc(Cl)cc2)C1 (configuration not stated)	i	-7.8	i	i	i
CCOc1ccc(NC(=O)CN(C)C(=O)c2cc3c(s2)CCCCC3)cc1OCC	nt	i	nt	nt	nt
N#Cc1ccc(/C=C/C(=O)c2cccnc2)cc1	i	-11	-29%	i	i	KCNQ2 inh confirm=i
CCc1nnc(NC(=O)CCNC(=O)c2ccco2)s1	nt	i	nt	nt	nt

High-throughput results from PubChem BioAssay.
